# According to the supplement of paper PMC10037445:
# The full ranking holds about 2,900 compounds; the median of “IRF Lucia reporter activity, fold change vs agonist alone” is about 0.9, and the highest 2% start at about 2.8. Shown is part of a subset that was picked to be rich in the highest values.
# What was measured:
# RAW-Dual [1] = experiment: IRF Lucia reporter activity, fold change vs agonist alone; cytotoxicity flag (confluency mask): not cytotoxic; higher = enhanced IRF activity
# Method in brief: (§1)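 RAW-Dual macrophages (50,000 cells/well in DMEM, 384-well plates) received 50 nL of library stock by pin tool, then a PRR agonist 1 h later, and were kept at 37 °C, 5% CO2. After 20 hours, supernatant was read for IRF by QuantiLuc luminescence and for NF-κB by QuantiBlue absorbance at 620 nm. Reporter activity is fold change over agonist-alone wells. Cytotoxic wells had IncuCyte confluency below 70% of agonist controls in both mask sets.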
# RAW-Dual [2] = experiment: IRF Lucia reporter activity, fold change vs agonist alone; cytotoxicity flag (confluency mask): cytotoxic (confluency <70% of control); higher = enhanced IRF activity
# Method in brief: as §1
# RAW-Dual [3] = experiment: IRF Lucia reporter activity, fold change vs agonist alone; higher = enhanced IRF activity; conditions: agonist: MPLA (TLR4) […]
# Method in brief: as §1
# [4] = agonist: 3'3'-cGAMP (STING) 10 ug/mL
# [5] = library stock concentration (final ~1000-fold dilution): 10 mM, cytotoxicity flag (confluency mask): cytotoxic (confluency <70% of control)
# [6] = library stock concentration (final ~1000-fold dilution): 10 mM, cytotoxicity flag (confluency mask): not cytotoxic
compound,measurement,setting,value
CC1COCCN1c1cc(C2(S(C)(=N)=O)CC2)nc(-c2ccnc3[nH]ccc23)n1 (configuration not stated) (library stock concentration (final ~1000-fold dilution): 10 mM),IRF Lucia reporter activity,RAW-Dual [1]; [4],0.193
same,IRF Lucia reporter activity,RAW-Dual [1]; agonist: LPS (TLR4) 0.1 ug/mL,1.39
COc1cc(C=CC(=O)OCC[N+](C)(C)C)cc(OC)c1O (library stock concentration (final ~1000-fold dilution): 10 mM),IRF Lucia reporter activity,RAW-Dual [1]; [4],0.894
same,IRF Lucia reporter activity,RAW-Dual [1]; agonist: LPS (TLR4) 0.1 ug/mL,1.04
O=c1cc(N2CCOCC2)oc2c(-c3cccc4c3sc3ccccc34)cccc12 (library stock concentration (final ~1000-fold dilution): 2 mM),IRF Lucia reporter activity,RAW-Dual [1]; [4],0.548
same,IRF Lucia reporter activity,RAW-Dual [1]; agonist: LPS (TLR4) 0.1 ug/mL,7.23
O=c1nc(N2CCOCC2)oc2c(-c3cccc4c3sc3ccccc34)cccc12 (library stock concentration (final ~1000-fold dilution): 10 mM),IRF Lucia reporter activity,RAW-Dual [1]; [4],0.298
same,IRF Lucia reporter activity,RAW-Dual [1]; agonist: LPS (TLR4) 0.1 ug/mL,1.03
O=c1cc(N2CCOCC2)oc2c(-c3ccccc3)cccc12 (library stock concentration (final ~1000-fold dilution): 10 mM),IRF Lucia reporter activity,RAW-Dual [2]; [4],0.353
same,IRF Lucia reporter activity,RAW-Dual [2]; agonist: LPS (TLR4) 0.1 ug/mL,0.393
O=c1cc(N2CCOCC2)oc2c(-c3cccc4c3sc3ccccc34)cccc12,IRF Lucia reporter activity,"RAW-Dual [3]; library stock concentration (final ~1000-fold dilution): 2 mM, cytotoxicity flag (confluency mask): not cytotoxic",2.7
O=c1cc(N2CCOCC2)oc2c(-c3ccccc3)cccc12,IRF Lucia reporter activity,RAW-Dual [3]; [5],0.627
COc1ccc(C2OCC3C(c4ccc(OC)c(OC)c4)OCC23)cc1OC (configuration not stated) (library stock concentration (final ~1000-fold dilution): 10 mM),IRF Lucia reporter activity,RAW-Dual [1]; [4],1.35
same,IRF Lucia reporter activity,RAW-Dual [1]; agonist: LPS (TLR4) 0.1 ug/mL,0.899
O=C(C=Cc1ccc(O)cc1)c1ccc(O)cc1O (library stock concentration (final ~1000-fold dilution): 10 mM),IRF Lucia reporter activity,RAW-Dual [1]; [4],0.252
same,IRF Lucia reporter activity,RAW-Dual [1]; agonist: LPS (TLR4) 0.1 ug/mL,0.535
COC(=O)C1=C(C)NC(C)=C(C(=O)OC(C)(C)CN(C)CCC(c2ccccc2)c2ccccc2)C1c1cccc([N+](=O)[O-])c1.Cl (configuration not stated),IRF Lucia reporter activity,RAW-Dual [3]; [6],2.1
COC(=O)C1=C(C)NC(C)=C(C(=O)OC(C)(C)CN(C)CCC(c2ccccc2)c2ccccc2)C1c1cccc([N+](=O)[O-])c1.Cl (configuration not stated) (library stock concentration (final ~1000-fold dilution): 10 mM),IRF Lucia reporter activity,RAW-Dual [1]; [4],0.139
same,IRF Lucia reporter activity,RAW-Dual [1]; agonist: LPS (TLR4) 0.1 ug/mL,3.23
COC(=O)C1=C(C)NC(C)=C(C(=O)OC(C)(C)CN(C)CCC(c2ccccc2)c2ccccc2)C1c1cccc([N+](=O)[O-])c1 (configuration not stated) (library stock concentration (final ~1000-fold dilution): 10 mM),IRF Lucia reporter activity,RAW-Dual [1]; [4],0.134
same,IRF Lucia reporter activity,RAW-Dual [1]; agonist: LPS (TLR4) 0.1 ug/mL,1.96
COC(=O)C1=C(C)NC(C)=C(C(=O)OC(C)(C)CN(C)CCC(c2ccccc2)c2ccccc2)C1c1cccc([N+](=O)[O-])c1 (configuration not stated),IRF Lucia reporter activity,RAW-Dual [3]; [6],2.39
COC(=O)C1=C(C)NC(C)=C(C(=O)OCCN(C)Cc2ccccc2)C1c1cccc([N+](=O)[O-])c1.Cl (configuration not stated),IRF Lucia reporter activity,RAW-Dual [3]; [6],1.12
COC(=O)C1=C(C)NC(C)=C(C(=O)OCCN(C)Cc2ccccc2)C1c1cccc([N+](=O)[O-])c1.Cl (configuration not stated) (library stock concentration (final ~1000-fold dilution): 10 mM),IRF Lucia reporter activity,RAW-Dual [1]; [4],0.3
same,IRF Lucia reporter activity,RAW-Dual [1]; agonist: LPS (TLR4) 0.1 ug/mL,1.4
COC(=O)c1ccc(O)c(NC(=O)COc2ccc(C34CC5CC(CC(C5)C3)C4)cc2)c1 (library stock concentration (final ~1000-fold dilution): 10 mM),IRF Lucia reporter activity,RAW-Dual [1]; [4],0.925
same,IRF Lucia reporter activity,RAW-Dual [1]; agonist: LPS (TLR4) 0.1 ug/mL,1.14
CC(C)Cc1ccc([C@@H](C)C(=O)O)cc1 (library stock concentration (final ~1000-fold dilution): 10 mM),IRF Lucia reporter activity,RAW-Dual [1]; [4],0.953
same,IRF Lucia reporter activity,RAW-Dual [1]; agonist: LPS (TLR4) 0.1 ug/mL,1.08
CCC(C)C(=O)OC1CC(C)C=C2C=CC(C)C(CCC3CC(O)CC(=O)O3)C21 (configuration not stated) (library stock concentration (final ~1000-fold dilution): 10 mM),IRF Lucia reporter activity,RAW-Dual [1]; [4],0.497
same,IRF Lucia reporter activity,RAW-Dual [1]; agonist: LPS (TLR4) 0.1 ug/mL,0.764
CCC(C)C(=O)OC1CC(C)C=C2C=CC(C)C(CCC3CC(O)CC(=O)O3)C21 (configuration not stated),IRF Lucia reporter activity,RAW-Dual [3]; [6],0.744
Cc1cc(/C=C/C#N)cc(C)c1Nc1ccnc(Nc2ccc(C#N)cc2)n1,IRF Lucia reporter activity,RAW-Dual [3]; [6],0.64
Cc1cc(C#N)cc(C)c1Oc1nc(Nc2ccc(C#N)cc2)nc(N)c1Br,IRF Lucia reporter activity,RAW-Dual [3]; [6],2.4
Cc1cc(C)c(Nc2ccnc(Nc3ccc(C#N)cc3)n2)c(C)c1,IRF Lucia reporter activity,RAW-Dual [3]; [5],1.7
Cc1cc(C)c(Nc2ccnc(Nc3ccc(C#N)cc3)n2)c(C)c1 (library stock concentration (final ~1000-fold dilution): 10 mM),IRF Lucia reporter activity,RAW-Dual [2]; [4],0.691
same,IRF Lucia reporter activity,RAW-Dual [2]; agonist: LPS (TLR4) 0.1 ug/mL,0.81
Cc1cc(C#N)cc(C)c1Oc1nc(Nc2ccc(C#N)cc2)nc(N)c1Br (library stock concentration (final ~1000-fold dilution): 10 mM),IRF Lucia reporter activity,RAW-Dual [1]; [4],1.09
same,IRF Lucia reporter activity,RAW-Dual [1]; agonist: LPS (TLR4) 0.1 ug/mL,2.87
Cc1cc(/C=C/C#N)cc(C)c1Nc1ccnc(Nc2ccc(C#N)cc2)n1 (library stock concentration (final ~1000-fold dilution): 10 mM),IRF Lucia reporter activity,RAW-Dual [1]; [4],0.03
same,IRF Lucia reporter activity,RAW-Dual [1]; agonist: LPS (TLR4) 0.1 ug/mL,0.489
CC1CNc2c(cccc2S(=O)(=O)NC(CCCNC(=N)N)C(=O)N2CCC(C)CC2C(=O)O)C1 (configuration not stated),IRF Lucia reporter activity,RAW-Dual [3]; [6],0.948
